# Laboratory results from PubChem BioAssay (EPA / NIEHS).
# Records with an inconclusive call do not appear. More than one record can exist for a structure, and the calls need not agree. Active and inactive are the calls of the source. The calls were made as follows, unless noted: active = hit-call score of the fitted dose curve at least 0.9, where 1 is the maximum; inactive = score below 0.9.
# What was measured:
# [1] = read-out: Interleukin-10 (IL10), IL10 (gene 3586); assay: BSK_IMphg_IL10: BioMAP Diversity Plus: IMphg Assay for Interleukin-10 (IL10) Biomarker Activity (AID 2284294); conditions: primary human endothelial cells with macrophages
# Protocol: BSK_IMphg is a cell-based, multiplexed-readout assay that uses venular endothelial cells and macrophages, a human vascular primary cell, with measurements taken at 24 hours after chemical dosing in a microplate: 96-well plate.BSK_IMphg_IL10 is an assay component measured in the BSK_IMphg assay. It measures IL-10 antibody related to regulation of gene expression using ELISA technology.Data from the assay component BSK_IMphg_IL10 was analyzed at the endpoint, BSK_IMphg_IL10, in the positive analysis fitting direction relative to DMSO as the negative control and baseline of activity. Using a type of binding reporter, gain or loss-of-signal activity can be used to understand protein changes. […]
# (§1) The levels of cell surface (or secreted, indicated by the prefix "s") biomarker endpoints were measured by ELISA. Overt cytotoxicity to cells in confluent adherent cultures (all systems other than the BT system) was assessed by measuring total protein levels using sulforhodamine B (SRB) staining in parallel cultures at the time of biomarker measurements, indicated as SRB endpoints. For proliferation assays for adherent cell types, individual cell types are cultured at sub-confluence and relative cell numbers quantified by SRB staining at time points optimized for each system (48 h: 3C and CASM3C systems; 72 h: BT and HDF3CGF systems; 96 h: SAg system). […] Plates were read after 6 h.
# [2] = BSK_IMphg_SRB.Mphg: Macrophage Viability Assessment in the BioMAP Diversity Plus: IMphg Assay (AID 2284295); conditions: primary human endothelial cells with macrophages
# Protocol: BSK_IMphg is a cell-based, multiplexed-readout assay that uses venular endothelial cells and macrophages, a human vascular primary cell, with measurements taken at 24 hours after chemical dosing in a microplate: 96-well plate.BSK_IMphg_SRB.Mphg is an assay component measured in the BSK_IMphg assay. It measures […] related to cell death using Sulforhodamine staining technology.Data from the assay component BSK_IMphg_SRB.Mphg was analyzed at the endpoint, BSK_IMphg_SRB.Mphg, in the positive analysis fitting direction relative to DMSO as the negative control and baseline of activity. Using a type of viability reporter, gain or loss-of-signal activity can be used to understand protein changes. […]
# as §1
# [3] = read-out: Thrombomodulin, THBD (gene 7056); assay: BSK_LPS_Thrombomodulin: BioMAP Diversity Plus: LPS Assay for Thrombomodulin Biomarker Activity (AID 2284296); conditions: primary human HUVEC with PBMC
# In short: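 Thrombomodulin on the surface of LPS-activated endothelial/PBMC co-cultures was quantified by ELISA at 24 hours post-dosing, with DMSO as baseline. Parallel SRB total-protein staining flagged overt cytotoxicity.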
# CD69, CD69 (gene 969) = assay: BSK_LPS_CD69: BioMAP Diversity Plus: LPS Assay for CD69 Biomarker Activity (AID 2284303); conditions: primary human HUVEC with PBMC
# Protocol: BSK_LPS is a cell-based, multiplexed-readout assay that uses umbilical vein endothelium and peripheral blood mononuclear cells, a human vascular primary cell co-culture, with measurements taken at 24 hours after chemical dosing in a 96-well plate.BSK_LPS_CD69 is an assay component measured in the BSK_LPS assay. It measures CD69 antibody related to regulation of gene expression using ELISA technology.Data from the assay component BSK_LPS_CD69 was analyzed at the endpoint, BSK_LPS_CD69, in the positive analysis fitting direction relative to DMSO as the negative control and baseline of activity. Using a type of binding reporter, gain or loss-of-signal activity can be used to understand protein changes. […]
# as §1
# [4] = VALA_TUBIPS_Agonist_TubuleLength: VALA Sciences human iPS-derived Endothelial Tubule Formation (TUBIPS) Agonism Assay (AID 2284311; active = hit-call score of the fitted dose curve at least 0.9, where 1 is the maximum)
# In short: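 Agonist-mode readout is the gain in imaged tubule length versus DMSO baseline. It was measured by fluorescence high-content imaging 72 h after dosing human iPSC-derived endothelial cells.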
# [5] = VALA_MIGHUV2_CellCount: Viability Assessment in the VALA Sciences human Umbilical Vein Endothelial Cell Migration (MIGHUV) Assay, Area of Scratch Wound after Recovery (AID 2284314; active = hit-call score of the fitted dose curve at least 0.9, where 1 is the maximum)
# In short: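 Viability read-out: Hoechst-stained nuclei counted by fluorescence imaging after a 24 h recovery period in fixed, scratched HUVEC plates. Compound was dosed within 30 min of scratching at six concentrations (triplicate); DMSO at 0.1 % served as baseline.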
# [6] = VALA_MIGHUV2_Bcatenin: VALA Sciences human Umbilical Vein Endothelial Cell Migration (MIGHUV) Assay, Nuclear Translocation of beta-Catenin after Recovery (AID 2284315; active = hit-call score of the fitted dose curve at least 0.9, where 1 is the maximum)
# Protocol: VALA_MIGHUV2_BCatenin is a cell-based, multiplexed assay that uses umbilical vein-derived endothelial cells (HUVEC). Measurements were taken 24 hours after chemical dosing in a 96-well plate.VALA_MIGHUV2_Bcatenin is the one of two assay components measured from the VALA_MIGHUV2 assay. It is designed to make measurements of nuclear translocation of CTNB, a form of morphology reporter, as detected with fluorescence intensity signals by HCS Fluorescent Imaging technology.Data from the assay component VALA_MIGHUV2_BCatenin was analyzed at the endpoint, VALA_MIGHUV2_BCatenin, in the positive analysis fitting direction relative to DMSO as the negative control and baseline of activity. Using a type of morphology reporter, gain-of-signal activity can be used to understand developmental effects. To generalize the intended target to other relatable targets, this assay endpoint is annotated to the neurodevelopment intended target family, where the subfamily is migration.
# Cells were seeded on 384-well microplates (day-0) at a density of 9000 cells per well for detection of wound area recovery or 4000 cells per well for detection of beta-catenin (CTNB) immunoreactivity and incubated in Endothelial Cell Growth Medium (CAI, San Diego; catalog 211-500). After 24 hours of culture, the HUVEC plates were scratched using a custom scratch head with the Bravo liquid handling system. […]
compound,measurement,setting,value
CCNS(=O)(=O)C(F)(F)C(F)(F)C(F)(F)C(F)(F)C(F)(F)C(F)(F)C(F)(F)C(F)(F)F,outcome,[1],inactive
same,AC50,[2],30 µM (active)
same,outcome,[2],inactive
same,AC50,[3],54.5 µM (active)
same,outcome,[3],inactive
same,AC50,"CD69, CD69 (gene 969)",15.4 µM (active)
same,outcome,"CD69, CD69 (gene 969)",inactive
O=P(OCCCl)(OCCCl)OCCCl,outcome,[4],inactive
same,outcome,[5],inactive
Clc1ccc(Cl)c(Cl)c1,outcome,[4],inactive
CO[C@@H]1[C@H](OC(=O)NC(=O)CCl)CC[C@]2(CO2)[C@H]1[C@@]1(C)O[C@@H]1CC=C(C)C,AC50,[6],0.00129 µM (active)
